Compound activity deposited in PubChem by The Scripps Research Institute Molecular Screening Center.
GPR7 antagonist – GPR7 receptor antagonists, primary screen, cell-based, fluorescence, single concentration | 290,000 tested, 1.1% active | Neuropeptides B/W receptor type 1 (Homo sapiens), P48145 | inhibition, % at 4.4 µM | GPR7-expressing cells, fluorescence antagonist assay; in the data active = inhibition above about 16%, passing the limit was not always enough;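 also: cells stimulated with the agonist NPW; 0% = agonist with vehicle and 100% = vehicle without agonist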
Target sequence (P48145 whole entry, looked up): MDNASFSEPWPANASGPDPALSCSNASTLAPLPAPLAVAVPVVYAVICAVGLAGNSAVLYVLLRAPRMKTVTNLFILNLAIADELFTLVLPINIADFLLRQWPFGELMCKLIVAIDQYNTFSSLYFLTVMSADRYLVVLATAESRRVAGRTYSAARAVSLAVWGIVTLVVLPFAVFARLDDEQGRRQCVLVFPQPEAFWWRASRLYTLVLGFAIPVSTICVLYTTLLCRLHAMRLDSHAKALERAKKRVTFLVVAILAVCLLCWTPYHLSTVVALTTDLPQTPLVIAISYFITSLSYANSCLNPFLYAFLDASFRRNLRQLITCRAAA
Ba/F3 V617F tox – reduced viability of JAK2V617F-dependent Ba/F3 cells, primary screen, JAK2V617F inhibitor project, cell-based, Ba/F3 EpoR-JAK2V617F, luminescence | ATP luminescence | inhibition, % at 5.6 µM | 220,000 tested, 1.1% active | AID 1446, 2008;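 active = inhibition above the campaign mean plus 3 SD over all tested compounds, cut at about 24% in these data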;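 also: cytokine-independent growth of Ba/F3 cells driven by EpoR plus mutant JAK2; 0% = DMSO-treated cells and 100% = JAK inhibitor I control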
IEC-6 tox – cytotoxicity in IEC-6 intestinal epithelial cells, primary screen, cytotoxicity control for KLF5 inhibitor project, cell-based, luminescence. IEC-6 cytotoxicity, luminescence viability. inhibition, % at 5 µM. 290,000 tested, 0.78% active. AID 1825, 2009; in the data active = inhibition above about 22%;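 also: 0% = plate median of test compound wells and 100% = cytotoxic reference compound wells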
KLF5 inhibitor – KLF5 expression inhibitors, primary screen, DLD-1 cells, luminescence; DLD-1 KLF5 promoter-luciferase reporter; inhibition, % at 5 µM; 290,000 tested, 0.23% active;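 active = inhibition above a per-plate limit of that plate's mean compound inhibition plus 3 SD, cut at about 60% in these data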;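 also: 0% = DMSO wells and 100% = LY294002 at 200 µM; higher means less KLF5 promoter-driven luciferase light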
DNA FID counter – compounds displacing fluorescent DNA intercalator, primary screen, artefact control for HCV NS3 helicase inhibitor project, biochemical, FID fluorescence; DNA fluorescent intercalator displacement; inhibition, % at 7.9 µM; 290,000 tested, 0.17% active; AID 1845, 2009; in the data active = inhibition above about 37%;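 also: 0% = vehicle and 100% = reference compound; higher means more ethidium bromide displaced from hairpin DNA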
BaF3 tox – parental Ba/F3 cell viability inhibition, counter-screen for JAK2V617F inhibitor project, murine pro-B, CellTiter-Glo luminescence. 220,000 tested, 1.1% active. CellTiter-Glo ATP luminescence. inhibition, % at 5.6 µM;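 active = inhibition above a per-campaign cutoff, the mean inhibition of all tested compounds plus 3 SD, cut at about 27% in these data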;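 also: 0% = DMSO wells and 100% = JAK Inhibitor I control wells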
* marks the source's active call; other numbers are inactive results; . = not tested or not shown. Most compounds without a hit are left out; they make up all but 2.6% or so of the library.

SMILES	GPR7 antagonist	Ba/F3 V617F tox	IEC-6 tox	KLF5 inhibitor	DNA FID counter	BaF3 tox
CC(C1CCN(Cc2cn(C)nc2-c2cccc(Cl)c2)CC1)N1CCOCC1 (configuration not stated)	-7.2	-0.6	-3.5	-36.0	11.6	49.0*
COc1ncccc1C(=O)N1CCCC(N2CCN(c3ccc(F)cc3)CC2)C1 (configuration not stated)	13.6	.	4.1	-2.2	-24.2	.
C=CCSc1ncccc1C(=O)NCc1ccc(C)cc1	-3.2	-0.7	5.2	11.1	-6.2	-0.5
Cc1sc2nc(CN(Cc3cccs3)C(=O)C3CC3)[nH]c(=O)c2c1C	-3.5	11.4	-6.7	-25.1	-29.4	86.1*
CN(CCOc1ccc(Cl)c(Cl)c1)Cc1ccccc1	-6.6	.	-4.5	-27.9	17.5	.
Cc1ccc(-c2c[n+](Cc3ccc(Cl)c(Cl)c3)c3n2CCC3)cc1	1.6	78.4*	-0.1	-14.0	11.5	72.7*
Cc1nc(-c2nnc(-c3ccccc3)o2)c(C(F)(F)F)o1	-12.2	3.0	0.5	-25.5	-1.5	0.9
C#CCOCCOCCOCCNc1nc(N2CCN(C(=O)[C@H](Cc3ccc(O)cc3)n3cc([C@@H](N)C(C)CC)nn3)CC2)nc(N2CCN(C(=O)[C@H](Cc3cc4ccccc4[nH]3)n3cc([C@@H](N)C(C)CC)nn3)CC2)n1 (some centres not stated)	13.5	-4.9	-2.2	4.3	50.7*	1.8
CC(=O)c1ccc(Oc2ccc(C(C)=O)cc2)cc1	3.5	-1.2	-0.7	-49.9	-6.0	4.1
COc1cc(C2C3=C(Nc4ncnn42)c2ccccc2CC3)cc(OC)c1OC (configuration not stated)	18.0	93.2*	95.5*	78.0*	-24.9	90.2*
COc1ccc(-c2c[n+](CC(=O)c3cccs3)c3n2CCC3)cc1	-14.9	18.8	2.0	-8.0	0.5	29.0*
CC(C)(C)NCC(O)CON=C1c2ccccc2-c2ccccc21 (configuration not stated)	17.1	7.6	15.0	-11.5	44.9*	16.1
O=S(=O)(C/C(=C/CO)S(=O)(=O)c1ccccc1)c1ccccc1	14.5	100.6*	96.3*	27.4	1.0	100.1*
COc1cccc(NC(=O)COc2cccc(-n3cnnn3)c2)c1	9.8	-2.1	-2.6	-15.0	-4.7	0.8
COc1ccc(-c2cc(C)no2)cc1S(=O)(=O)N1CCN(c2cccc(C)c2)C(C)C1 (configuration not stated)	2.4	.	-0.3	-1.5	-20.3	.
COc1ccc(C(=O)C[n+]2cc(-c3ccc(OC)cc3)n3c2CCCC3)cc1	-5.0	65.1*	4.9	2.8	9.6	63.7*
CC(C)(C)CC(C)(C)c1ccc(O)c(CN2CCN(CCC#N)CC2)c1	-0.7	0.5	-3.7	-27.1	9.5	7.6
COc1cc(CNCCc2ccccc2)cc(Br)c1OCC(=O)Nc1ccccc1C	15.9	5.5	4.4	-19.9	43.8*	8.2
O=C(C[n+]1cc(-c2ccccc2)n2c1CCCCC2)c1ccc(Br)cc1	22.2	61.0*	-1.4	-1.8	41.9*	72.6*
Cc1ccnc(NC(=O)C2COc3ccccc3O2)c1 (configuration not stated)	5.3	6.5	7.9	-113.3	-2.4	84.7*
Cc1sc2nc[nH]c(=O)c2c1-c1ccc(F)cc1	14.2	.	-1.6	-2.2	-3.1	.
CCOc1ccc(C2=CSC3=NCCN23)cc1	-13.0	.	-4.5	-15.3	2.1	.
CN(C)CCCNc1c2c(nc3ccccc13)CCC2	-6.2	.	1.9	-15.4	52.9*	.
O=C(NCCc1ccccc1)/C(=C\c1ccc([N+](=O)[O-])cc1)NC(=O)c1ccc(Br)cc1	-7.1	-1.2	-3.8	-12.5	-11.8	4.7
Cc1ccc(-n2[nH]c(C)c(C=Nc3ccc(S(=O)(=O)Nc4nccs4)cc3)c2=O)cc1C	-4.9	8.0	7.7	-7.2	-5.2	12.6
SMILES	GPR7 antagonist	Ba/F3 V617F tox	IEC-6 tox	KLF5 inhibitor	DNA FID counter	BaF3 tox
CCOc1ccc(C(=O)Nc2ccc3c(c2)C(=O)NC3=O)cc1	-10.1	.	4.8	-31.9	-6.4	.
COc1cccc(NC(=S)N(CCCN2CCCC2)Cc2cccn2Cc2ccc(Cl)cc2)c1	7.4	20.9	14.2	-30.4	36.9*	14.6
CCOC(=O)c1ccc2c(c1)n(CC)c(/C=C/N(C)c1ccccc1)[n+]2CC	0.9	72.9*	-1.5	-24.3	3.0	66.1*
Cc1n[nH]c(C)c1C(=O)CC1(O)C(=O)N(Cc2ccccc2)c2ccc(Br)cc21 (configuration not stated)	-2.6	1.4	0.7	1.1	-22.1	10.7
COc1ccc(NC(=O)CSCc2ccc(C#N)cc2)c(OC)c1	1.0	.	0.1	-41.7	-16.5	.
Clc1ccc(Nc2ccc(NCc3ccccc3)nn2)cc1	18.9*	0.6	10.2	6.9	8.6	4.2
CCOC(=O)c1ccc2nc(NC(=O)C(C)C)sc2c1	-6.7	-1.7	4.9	-127.5	-8.5	0.9
CN1/C(=C\C=Nc2ccc3ccccc3c2)C(C)(C)c2ccccc21	7.6	47.9*	13.6	-12.8	5.3	41.8*
CN1/C(=C\C=O)C(C)(C)c2ccccc21	7.6	39.4*	3.9	-10.0	0.1	48.5*
OCc1ccc(O)c2ncccc12	-3.3	66.6*	-6.2	-7.4	1.2	31.9*
Cc1ccc(S(=O)(=O)N2CCN(C(=O)CSc3ccc(Cl)cc3)CC2)cc1	4.2	.	3.5	9.2	-39.4	.
O=C(COc1ccc2c3c(c(=O)oc2c1)CCCC3)NC(Cc1ccc(Cl)cc1)C(=O)O (configuration not stated)	-2.8	.	-0.8	-21.2	-15.8	.
Cc1cccc2nc(COc3ccc(-c4ccccc4)cc3)cn12	-7.3	43.6*	1.6	-27.0	-10.1	37.8*
C#CCOCCOCCOCCNc1nc(N2CCN(C(=O)[C@H](Cc3ccc(O)cc3)n3cc([C@@H](N)C(C)CC)nn3)CC2)nc(N2CCN(C(=O)[C@H](Cc3cc4ccccc4[nH]3)n3cc([C@@H](N)CC(C)C)nn3)CC2)n1 (some centres not stated)	27.6	-5.3	4.9	-23.3	59.9*	-1.3
CS(=O)(=O)NNC(=O)Cn1nnc(-c2cc(C(F)(F)F)cc(C(F)(F)F)c2)n1	-14.1	-0.4	8.9	-9.5	-7.4	1.5
COc1ccc(-c2c[n+](CC(=O)N3c4ccccc4Sc4ccccc43)c3n2CCC3)cc1	-17.3	-1.1	-1.4	-40.6	17.4	-0.5
CCOc1ccc(N2CC(C(=O)Nc3ccccn3)CC2=O)cc1 (configuration not stated)	-6.7	-0.9	-0.5	-36.4	-11.5	-0.1
C#CCOCCOCCOCCNc1nc(N2CCN(C(=O)[C@H]([C@@H](C)CC)n3cc([C@@H](N)CO)nn3)CC2)nc(N2CCN(C(=O)[C@H](Cc3cc4ccccc4[nH]3)n3cc([C@@H](N)C(C)CC)nn3)CC2)n1 (some centres not stated)	-3.7	2.2	-0.3	0.2	40.9*	2.2
CN(C)c1ccc(P(=O)(COc2ccc([N+](=O)[O-])cc2)c2ccc(N(C)C)cc2)cc1	20.4*	-0.3	1.1	-6.0	-36.4	3.4
CCCCN(CC)Cc1ccc(CNC(=S)Nc2c(C)cc(C)cc2C)o1	-2.9	-0.4	-9.6	-8.5	7.5	-2.1
COc1ccc(C=O)cc1Cn1cnc2c(cnn2C)c1=O	-3.8	2.8	2.5	-50.6	-3.0	10.2
O=C(CSc1nnc(NC(=O)c2ccccc2[N+](=O)[O-])s1)NCc1ccco1	-8.5	.	-0.5	-29.4	-2.1	.
